These results are taken from PubChem BioAssay (Tox21).

Molecules are shown by their SMILES. Inconclusive results are not listed. A number with no mark means an inactive call. The source made the active and inactive calls. Unless noted, calls come from the whole dose curve; as a rule, active = well fitted curve in the direction sought with a large enough effect in the repeat runs; inconclusive = weak or mixed curves; inactive = no such curve, though single readings can be large; an effect the other way counts as inactive or inconclusive.

Assay [1] can be described thus: qHTS assay to identify aromatase inhibitors - cell viability counter screen (AID 743084;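 note: cells stimulated with testosterone during compound exposure; nearly all actives have a fitted effect of over 55% in size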). (In general: qHTS replaces the single test concentration by a dilution series.)
Assay [2] in a line: qHTS assay to identify small molecule that activate the aryl hydrocarbon receptor (AhR) signaling pathway - cell viability counter screen (AID 743086).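 Note: HepG2 liver cells carrying the AhR DRE luciferase reporter; series mostly up to about 70 µM; nearly all actives have a fitted effect of over 45% in size.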 In short, it runs like this: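 HepG2-AhR-luc (HG2L7.5c1) cells, 4000/well, were preincubated 5 h at 37C, exposed to compound in qHTS format for 24 hr at 37C, then given CellTiter-Fluor for 30 min; viability was read as fluorescence in the reporter wells.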

Assay [3] addresses Peroxisome proliferator-activated receptor gamma (Homo sapiens) (UniProt P37231). As to the kind of experiment: qHTS assay to identify small molecule agonists of the peroxisome proliferator-activated receptor gamma (PPARg) signaling pathway (AID 743094; active = well fitted activation curve with a large enough effect in the signal ratio in the repeat runs, not every such curve was filed as active; the % refers to the signal ratio). In a few lines:
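Fluorescence-based beta-lactamase readout in HEK293H PPARg UAS-bla cells after 17 h compound exposure (37C) and 1 h B/G FRET substrate incubation at room temperature.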

Assay [4] is described as follows: qHTS assay to identify small molecule antagonists of the peroxisome proliferator-activated receptor gamma (PPARg) signaling pathway - cell viability counter screen (AID 743194). Note: nearly all actives have a fitted effect of over 55% in size. In short, it runs like this:
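PPARg-UAS-bla HEK293H cells were plated, rested 5 h at 37 C, then treated with compounds plus rosiglitazone (50 nM final) for 17 h at 37 C; viability was then read by CellTiter-Glo luminescence after 30 min at room temperature.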

A short description of assay [5]: qHTS assay for small molecule agonists of the antioxidant response element (ARE) signaling pathway - cell viability counter screen (AID 743203; calls by dose curve; note: nearly all actives have a fitted effect of over 55% in size). In short, it runs like this: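 Parallel cytotoxicity read-out for the ARE-bla screen: HepG2 reporter cells, 16 hrs with compounds, then CellTiter-Glo luminescence.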
Assay [6] can be described thus: qHTS assay for small molecule activators of the heat shock response signaling pathway - cell viability counter screen (AID 743209). Note: nearly all actives have a fitted effect of over 50% in size. In short, it runs like this:
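To flag cytotoxic compounds, HSE-bla HeLa cells plated at 1500 cells/well were dosed for 5 h at 37 C, followed by the reporter FRET read and then CellTiter-Glo, with luminescence recorded 30 min after reagent addition.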

The target in assay [7] is Aryl hydrocarbon receptor (Homo sapiens) (UniProt P35869). As to the kind of experiment: qHTS assay to identify small molecule that activate the aryl hydrocarbon receptor (AhR) signaling pathway (AID 743085).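 For activation: HG2L7.5c1 human HepG2 liver cells with stably integrated DRE-driven firefly reporter; series mostly up to about 70 µM.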 Note: nearly all actives have a fitted effect of over 15% in size. Note: potency is the fitted concentration of half-maximal effect. In short, it runs like this:
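A multiplexed format paired cell viability (CellTiter-Fluor fluorescence) with AhR-dependent luciferase output (ONE-Glo luminescence) in the same wells of HepG2 DRE-luc cells after 24 h compound exposure at 37C.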

Assay [8] in a line: qHTS assay for small molecule activators of the heat shock response signaling pathway (AID 743210; active = well fitted activation curve with a large enough effect in the signal ratio in the repeat runs, with a control signal flat, not every such curve was filed as active; the % refers to the signal ratio;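 note: HeLa cells with beta-lactamase reporter driven by heat shock elements; series mostly up to about 63 µM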). In a few lines:
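Activation of heat shock element-controlled beta-lactamase expression is measured in HeLa cells by LiveBLAzer FRET fluorescence, with compound exposure lasting 5 h at 37 C and substrate loading 2.5 h at room temperature.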

Assay [9] is described as follows: qHTS assay for small molecule agonists of the antioxidant response element (ARE) signaling pathway (AID 743202; active = well fitted activation curve with a large enough effect in the signal ratio in the repeat runs, not every such curve was filed as active; the % refers to the signal ratio; note: potency is the fitted concentration of half-maximal effect). In a few lines:
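Steps: seed ARE-bla HepG2 cells (2,000/well); incubate 5 h at 37 C; add compounds by pin tool; incubate 16 h at 37 C; add FRET substrate; read fluorescence after 2 h at RT.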

Assay [10] concerns the target Peroxisome proliferator-activated receptor gamma (Homo sapiens) (UniProt P37231). As to the kind of experiment: qHTS assay to identify small molecule antagonists of the peroxisome proliferator-activated receptor gamma (PPARg) signaling pathway (AID 743191; calls by dose curve; note: series mostly up to about 63 µM; nearly all actives have a fitted effect of over 30% in size). In short, it runs like this:
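GeneBLAzer PPARg UAS-bla HEK293H cells carrying a UAS-driven beta-lactamase reporter were plated at 3000 cells/well, preincubated 5 h at 37C, then given compound for 17 h at 37C; LiveBLAzer B/G FRET substrate was read after 1 h at room temperature.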
% is set by controls: 0 for no effect and ±100 for the full control effect.

Chain of Aryl hydrocarbon receptor (Homo sapiens) (P35869 whole entry, looked up): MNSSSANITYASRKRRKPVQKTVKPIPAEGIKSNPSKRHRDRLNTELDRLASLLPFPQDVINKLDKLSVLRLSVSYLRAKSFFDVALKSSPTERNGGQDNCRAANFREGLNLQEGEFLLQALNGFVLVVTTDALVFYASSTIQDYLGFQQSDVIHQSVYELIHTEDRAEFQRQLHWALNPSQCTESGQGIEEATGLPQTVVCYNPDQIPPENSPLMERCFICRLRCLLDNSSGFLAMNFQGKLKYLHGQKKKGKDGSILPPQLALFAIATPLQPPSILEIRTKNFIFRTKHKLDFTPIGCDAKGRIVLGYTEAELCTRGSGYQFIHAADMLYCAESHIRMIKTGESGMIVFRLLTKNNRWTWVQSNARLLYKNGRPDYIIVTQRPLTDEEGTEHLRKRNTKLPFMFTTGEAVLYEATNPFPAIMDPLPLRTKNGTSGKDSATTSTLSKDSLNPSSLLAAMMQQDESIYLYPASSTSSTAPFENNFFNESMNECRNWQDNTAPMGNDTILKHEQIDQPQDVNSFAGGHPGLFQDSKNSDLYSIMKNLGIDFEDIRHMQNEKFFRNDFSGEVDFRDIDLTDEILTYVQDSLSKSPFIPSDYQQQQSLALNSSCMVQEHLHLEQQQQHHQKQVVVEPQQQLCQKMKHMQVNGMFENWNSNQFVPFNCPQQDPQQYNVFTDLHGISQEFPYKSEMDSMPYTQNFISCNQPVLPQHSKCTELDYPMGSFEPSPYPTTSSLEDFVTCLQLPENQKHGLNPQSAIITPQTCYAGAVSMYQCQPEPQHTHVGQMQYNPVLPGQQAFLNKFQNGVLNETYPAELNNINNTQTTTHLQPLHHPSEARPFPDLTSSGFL
Chain of Peroxisome proliferator-activated receptor gamma (Homo sapiens) (P37231 whole entry, looked up): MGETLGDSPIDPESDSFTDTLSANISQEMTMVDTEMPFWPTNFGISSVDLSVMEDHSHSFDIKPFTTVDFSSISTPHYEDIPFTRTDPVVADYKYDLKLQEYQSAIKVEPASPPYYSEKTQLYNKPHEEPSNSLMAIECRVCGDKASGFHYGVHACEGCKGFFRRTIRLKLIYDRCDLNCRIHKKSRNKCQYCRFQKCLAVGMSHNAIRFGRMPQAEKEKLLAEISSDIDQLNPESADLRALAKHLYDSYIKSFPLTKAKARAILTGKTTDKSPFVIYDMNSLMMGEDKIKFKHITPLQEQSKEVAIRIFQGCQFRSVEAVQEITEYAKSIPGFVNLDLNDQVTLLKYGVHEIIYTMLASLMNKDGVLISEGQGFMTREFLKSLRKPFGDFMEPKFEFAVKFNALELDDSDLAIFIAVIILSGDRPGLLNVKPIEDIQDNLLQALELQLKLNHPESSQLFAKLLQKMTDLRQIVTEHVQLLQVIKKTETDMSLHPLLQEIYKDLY

For `O=C(/N=N/C(=O)OCc1ccccc1)OCc1ccccc1`, the Potency entry in [1] and in assay [2] was “inactive” in each case. Besides, the call in assay [3], in assay [4], in assay [5] and in [6] was inactive.

On to `O=C1c2cccc3c2[C@H](CCC3)CN1[C@@H]1CN2CCC1CC2`, for which the Potency result in assay [1] and in assay [7] was “inactive” throughout. Also, the molecule was classed as inactive in assay [3], in assay [4], in [5], in assay [6] and in [8].

With `C[Si](C)(C)C`, the Potency result in [1], in [7] and in [9] was “inactive” in each case. Further, the outcome in assay [3], in assay [5], in [6] and in assay [8] was inactive.

Regarding `Cc1cccc(C)c1OCC(C)N` (configuration not stated), the Potency result in [1], in [2], in assay [10] and in assay [9] was “inactive” each time. Moreover, the molecule was called inactive in [3], in assay [4], in [5], in assay [6] and in assay [8].

With `O=C(CCNNC(=O)c1ccncc1)NCc1ccccc1`, the Potency entry in assay [1], in assay [2] and in assay [9] was “inactive” throughout. In addition, the outcome in assay [4], in assay [5], in assay [6] and in [8] was inactive.

Consider `c1ccc2c(c1)ccc1c3ccccc3ccc21`, for which the Potency result in assay [1] and in [10] was “inactive” each time. Besides, the outcome in assay [3], in assay [4], in assay [5] and in assay [6] was inactive.

Take `CC(C)(C)c1n[nH]c(=S)n(N)c1=O`: the Potency result in [1], in [2] and in [9] was “inactive” throughout. The molecule was classed as inactive in assay [4], in assay [5], in assay [6] and in assay [8].

For `CCCCOC(=O)c1ccccc1`, the Potency result in [1], in assay [2], in [10] and in assay [9] was “inactive” each time. Besides, the call in [3], in [4], in [5] and in assay [6] was inactive.

On to `CCN(CC)CC(=O)Nc1c(C)cccc1C`, for which the Potency result in [1], in assay [2] and in assay [9] was “inactive” in each case. Besides, the molecule was classed as inactive in assay [4], in assay [5], in assay [6] and in assay [8].

In the case of `O=C(O)C(=O)Cc1ccccc1`, the Potency result in [1], in assay [7] and in assay [10] was “inactive” each time. Further, in assay [9], the Potency was 27.3 µM (active). The call in assay [5], in assay [6] and in assay [8] was inactive.

For `O=C(O)c1cc(Br)c(O)c(Br)c1`, the Potency entry in assay [1] and in assay [9] was “inactive” in each case. Moreover, the molecule was classed as inactive in assay [3], in [4], in assay [5] and in assay [6].

On to `Cc1cc(NC(=O)C2=C(O)c3ccccc3S(=O)(=O)N2C)no1`, for which the Potency result in assay [1] and in assay [7] was “inactive” each time. The molecule was classed as inactive in assay [3], in assay [4], in assay [5], in assay [6] and in assay [8].

Consider `NC(CO)C(=O)NNCc1ccc(O)c(O)c1O` (configuration not stated), for which the Potency result in [1] and in assay [10] was “inactive” in each case. The outcome in assay [3], in assay [4], in assay [5], in assay [6] and in assay [8] was inactive.

As for `NCCN1CCOCC1`, the Potency entry in assay [1], in assay [7] and in assay [9] was “inactive” throughout. Further, the molecule was called inactive in assay [4], in [5], in [6] and in [8].

Turning to `CC(C)NCC(O)COc1cccc2[nH]ccc12` (configuration not stated), the Potency entry in [1] and in [2] was “inactive” throughout. Moreover, the molecule was called inactive in assay [3], in assay [4], in assay [5], in [6] and in assay [8].

As to `O=S(O)(O)=S`, the values for the activity change, negative = cytotoxicity in assay [1], in assay [4] and in assay [6] were 0.159% [at 8.47 µM], -0.949% [at 5.95 µM] and 5.21% [at 5.95 µM], respectively. The activation in assay [7] was -4.49% [at 8.47 µM]; in assay [3], 0.645% [at 7.08 µM]; in assay [8], -0.665% [at 5.95 µM]. Further, in assay [5], the viability change, negative = cytotoxic was 2.86% [at 8.36 µM].

As for `Nc1cccc(O)c1`, the Potency result in assay [1] was “inactive”. Further, the Potency in assay [7] was 35.4 µM (active). In addition, the result in [3], in assay [4], in assay [5], in [6] and in assay [8] was inactive.

For the molecule `CCCCCCOc1ccccc1C(N)=O`, the Potency result in assay [1] and in [10] was “inactive” in each case. The molecule was called inactive in [3], in assay [4], in assay [5], in assay [6] and in assay [8].

Take `CCCC/C=C\CCCCCCCCCC=O`: the Potency entry in assay [1] and in [7] was “inactive” in each case. The call in assay [3], in assay [4], in assay [5], in assay [6] and in [8] was inactive.

In the case of `On1nnc2ccccc21`, the Potency entry in assay [1], in assay [10] and in assay [9] was “inactive” in each case. The result in assay [3], in [4], in [5], in assay [6] and in [8] was inactive.

As to `C[C@@H](O)[C@H]1C(=O)N2C(C(=O)O)=C(SCCN=CN)C[C@H]12`, the Potency result in assay [1], in [2] and in [9] was “inactive” throughout. Further, the call in [3], in assay [4], in assay [5] and in [8] was inactive.

Take `CCC(C)NC(N)=O` (configuration not stated): the result in assay [3], in assay [4], in assay [5], in assay [6] and in assay [8] was inactive. Besides, the Potency result in assay [9] was “inactive”.

As for `COC(=O)C1CC(=O)C(C(=O)OC)CC1=O` (configuration not stated), the activation in [7] was 0.473% [at 8.47 µM]; in [3], -2.09% [at 7.08 µM]. Besides, the results for the viability change, negative = cytotoxic in assay [2] and in assay [5] were 14.4% [at 8.47 µM] and -0.839% [at 8.36 µM], respectively. Further, the ratio activity, negative = inhibition in assay [10] is 0.96% [at 5.95 µM]. Further, the activity change, negative = cytotoxicity is 17.9% [at 5.95 µM] in assay [4] and 12.2% [at 5.95 µM] in [6].

Consider `CC(C)C(=O)OCc1cccc(OC(=O)[C@@H]2N3C(=O)[C@@H](NC(=O)Cc4ccccc4)[C@H]3SC2(C)C)c1`, for which the molecule was called inactive in assay [4], in assay [5] and in assay [8].

Turning to `CN1CCN(CC(=O)N2c3ccccc3C(=O)Nc3cccnc32)CC1`, the Potency entry in [7] is “inactive”. Moreover, in assay [3], the molecule was called inactive. The ratio activity, negative = inhibition in assay [10] is 0.895% [at 5.95 µM]. Besides, the activity change, negative = cytotoxicity in assay [4] was 4.99% [at 5.95 µM]. Also, the results for the activation in [9] and in assay [8] were 3.2% [at 8.36 µM] and -0.267% [at 5.95 µM], respectively. In addition, the viability change, negative = cytotoxic in [5] was 1.72% [at 8.36 µM].

Take `Cc1[nH]cnc1-c1ccc(Cl)cc1`: the Potency entry in assay [10] and in assay [9] was “inactive” in each case. In addition, the molecule was called inactive in assay [4], in assay [5], in [6] and in [8].
